According to PubChem BioAssay (Tox21):
Records with an inconclusive call do not appear. Calls of active or inactive are those of the source. Unless noted, calls come from the whole dose curve; as a rule, active = well fitted curve in the direction sought with a large enough effect in the repeat runs; inconclusive = weak or mixed curves; inactive = no such curve, though single readings can be large; an effect the other way counts as inactive or inconclusive.

What was measured:
[1] = qHTS assay to identify small molecule antagonists of the thyroid receptor (TR) signaling pathway - cell viability counter screen (AID 743064); note: nearly all actives have a fitted effect of over 50% in size; note: potency is the fitted concentration of half-maximal effect
Procedure, shortened: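 GH3.TRE-Luc rat pituitary cells carrying a TRE-luciferase reporter were treated with compound plus 1 nM T3 (final) for 23.5 h at 37 °C. Viability was then read in the same wells by CellTiter-Fluor fluorescence after a further 30 min.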

[2] = qHTS assay to identify small molecule antagonists of the thyroid receptor (TR) signaling pathway (AID 743065); note: series mostly up to about 70 µM; nearly all actives have a fitted effect of over 55% in size
Procedure, shortened: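 Antagonism measured as loss of luciferase signal in GH3 cells stably carrying a TRE-luciferase reporter, co-treated with compound and T3 (1 nM final) for 23.5 h at 37 C. Viability was read in the same well by CellTiter-Fluor.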

[3] = system: thyroid hormone receptor (rat, GH3 cells); assay: qHTS assay to identify small molecule agonists of the thyroid receptor (TR) signaling pathway (AID 743066; calls by dose curve)
[4] = qHTS assay to identify small molecule antagonists of the estrogen receptor alpha (ER-alpha) signaling pathway - cell viability counter screen (AID 743074; calls by dose curve;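 note: HEK293 cells carrying ER-alpha-UAS-bla reporter stimulated with 17beta-estradiol; nearly all actives have a fitted effect of over 45% in size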)
[5] = qHTS assay to identify small molecule antagonists of the estrogen receptor alpha (ER-alpha) signaling pathway using the BG1 cell line - cell viability counter screen (AID 743081);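 note: compound given together with 17beta-estradiol as the ER stimulus; series mostly up to about 70 µM; nearly all actives have a fitted effect of over 45% in size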
Aromatase (Homo sapiens) = Aromatase (Homo sapiens) (UniProt P11511); assay: qHTS assay to identify aromatase inhibitors (AID 743083); note: nearly all actives have a fitted effect of over 55% in size; note: potency is the fitted concentration of half-maximal effect; for activity, negative = inhibition: series mostly up to about 70 µM
[6] = molecular target: Estrogen receptor (Homo sapiens) (UniProt P03372); assay: qHTS assay to identify small molecule agonists of the estrogen receptor alpha (ER-alpha) signaling pathway (AID 743075; calls by dose curve)
[7] = molecular target: Estrogen receptor (Homo sapiens) (UniProt P03372); assay: qHTS assay to identify small molecule antagonists of the estrogen receptor alpha (ER-alpha) signaling pathway (AID 743069; active = well fitted curve in the direction sought with a large enough effect in the signal ratio in the repeat runs, not every such curve was filed as active; the % refers to the signal ratio)
Procedure, shortened: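 Compound effects are measured against 17beta-estradiol stimulation in HEK293 cells with a UAS-controlled beta-lactamase reporter for ER-alpha. Exposure lasts 18 hr at 37C; LiveBLAzer B/G FRET substrate follows for 2 hr at room temperature.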

[8] = molecular target: Estrogen receptor (Homo sapiens) (UniProt P03372); assay: qHTS assay to identify small molecule agonists of the estrogen receptor alpha (ER-alpha) signaling pathway using the BG1 cell line (AID 743079); note: nearly all actives have a fitted effect of over 20% in size; note: potency is the fitted concentration of half-maximal effect
[9] = qHTS assay to identify small molecule antagonists of the estrogen receptor alpha (ER-alpha) signaling pathway using the BG1 cell line (AID 743080; calls by dose curve;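 note: BG1 cells stimulated with 17beta-estradiol alongside compound; nearly all actives have a fitted effect of over 25% in size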; note: potency is the fitted concentration of half-maximal effect)
Procedure, shortened: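 Endogenous full-length ER-alpha in BG1-Luc-4E2 cells drives a stably integrated 4×ERE luciferase gene; compounds were tested against 17beta-estradiol over 21.5 h, with luminescence and multiplexed viability fluorescence recorded.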
% is set by controls: 0 for no effect and ±100 for the full control effect.

Estrogen receptor (Homo sapiens), sequence (P03372 whole entry, looked up): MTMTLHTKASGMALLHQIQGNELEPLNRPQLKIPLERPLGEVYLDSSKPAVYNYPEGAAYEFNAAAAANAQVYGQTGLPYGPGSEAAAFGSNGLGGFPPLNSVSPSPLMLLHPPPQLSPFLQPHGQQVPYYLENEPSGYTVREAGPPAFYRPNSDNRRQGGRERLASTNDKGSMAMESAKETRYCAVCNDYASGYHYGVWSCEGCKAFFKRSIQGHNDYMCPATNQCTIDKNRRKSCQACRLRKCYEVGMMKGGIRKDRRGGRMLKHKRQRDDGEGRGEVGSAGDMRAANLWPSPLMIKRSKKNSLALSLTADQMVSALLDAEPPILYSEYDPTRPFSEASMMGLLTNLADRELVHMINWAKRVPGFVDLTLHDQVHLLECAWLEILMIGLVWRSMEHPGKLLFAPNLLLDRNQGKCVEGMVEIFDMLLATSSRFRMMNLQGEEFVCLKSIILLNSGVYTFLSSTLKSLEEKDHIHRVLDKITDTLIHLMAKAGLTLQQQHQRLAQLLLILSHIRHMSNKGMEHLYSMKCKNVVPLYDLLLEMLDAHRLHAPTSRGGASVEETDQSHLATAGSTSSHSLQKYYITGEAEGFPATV
Aromatase (Homo sapiens), sequence (P11511 whole entry, looked up): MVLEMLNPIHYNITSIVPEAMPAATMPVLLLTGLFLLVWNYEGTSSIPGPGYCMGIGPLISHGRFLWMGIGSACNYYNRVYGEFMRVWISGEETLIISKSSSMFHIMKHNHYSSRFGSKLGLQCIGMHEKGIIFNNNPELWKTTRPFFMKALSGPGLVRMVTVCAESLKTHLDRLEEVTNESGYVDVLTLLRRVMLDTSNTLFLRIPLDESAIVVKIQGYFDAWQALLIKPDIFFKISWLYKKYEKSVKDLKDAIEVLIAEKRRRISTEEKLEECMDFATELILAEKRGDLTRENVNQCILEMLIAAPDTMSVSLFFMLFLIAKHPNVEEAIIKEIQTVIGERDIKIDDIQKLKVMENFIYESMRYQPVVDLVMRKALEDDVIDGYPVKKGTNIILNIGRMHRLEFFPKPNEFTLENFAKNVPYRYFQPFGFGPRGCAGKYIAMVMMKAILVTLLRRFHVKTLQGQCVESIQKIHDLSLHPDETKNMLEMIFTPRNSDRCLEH

OCCN(CCO)c1cccc(Cl)c1
inactive: Potency [1] | Potency [2] | outcome [3] | outcome [4] | outcome [5] | Potency (Aromatase (Homo sapiens))

Brc1ccc(-c2ccccc2)cc1
inactive: Potency [1] | Potency [2] | outcome [3] | outcome [5]

CCCCCCCCC1CCC(=O)O1 (stereo unspecified)
inactive: Potency [1] | Potency [2] | outcome [3] | outcome [6] | outcome [5] | Potency (Aromatase (Homo sapiens))

CC(=O)Nc1ccc(S(=O)(=O)Cl)cc1
inactive: Potency [1] | Potency [2] | outcome [3] | outcome [4] | outcome [5] | Potency (Aromatase (Homo sapiens))

C=Cc1ccccn1
inactive: Potency [1] | Potency [2] | outcome [3] | outcome [5] | Potency (Aromatase (Homo sapiens))

COc1nccnc1NS(=O)(=O)c1ccc(N)cc1
inactive: Potency [1] | Potency [2] | outcome [3] | outcome [5] | Potency (Aromatase (Homo sapiens))

CCCCNc1ccc(C(=O)OCCN(C)C)cc1
inactive: Potency [1] | outcome [3] | outcome [4] | outcome [5] | Potency (Aromatase (Homo sapiens))

CCC(C=O)CC
inactive: Potency [1] | Potency [2] | outcome [3] | outcome [4] | outcome [5] | Potency (Aromatase (Homo sapiens))

CCCOC(OCCC)OCCC
inactive: Potency [1] | Potency [2] | outcome [3] | outcome [4] | outcome [5] | Potency (Aromatase (Homo sapiens))

CC(C(=O)O)c1ccc2c(c1)CC(=O)c1ccccc1S2 (stereo unspecified)
inactive: Potency [1] | outcome [3] | outcome [7] | outcome [4] | outcome [6] | Potency [8] | Potency [9] | Potency (Aromatase (Homo sapiens))

CC(COC(C)(C)C)OCCCO (stereo unspecified)
inactive: Potency [1] | Potency [2] | outcome [4] | outcome [5] | Potency (Aromatase (Homo sapiens))

C=CCCCCCCCCCCCC
inactive: Potency [1] | Potency [2] | outcome [3] | outcome [5] | Potency (Aromatase (Homo sapiens))

CC(C)NCC(O)COc1cccc2[nH]ccc12 (stereo unspecified)
inactive: Potency [1] | Potency [2] | outcome [3] | outcome [4] | outcome [5] | Potency (Aromatase (Homo sapiens))

C[C@H](N)[C@H](O)c1cccc(O)c1
inactive: Potency [1] | outcome [7] | outcome [4] | outcome [6] | Potency [8] | Potency [9] | outcome [5] | Potency (Aromatase (Homo sapiens))

COC(=O)C1CC(=O)C(C(=O)OC)CC1=O (stereo unspecified)
inactive: activity change, negative = cytotoxic [1] 29.4% [at 8.44 µM] | activity, negative = inhibition [2] -0.0159% [at 8.44 µM] | activation [3] -0.929% [at 8.08 µM] | activity, negative = cytotoxicity [4] 10.1% [at 6.72 µM] | activity, negative = inhibition (Aromatase (Homo sapiens)) 8.29% [at 8.47 µM]

CC1=CCC(C(C)C)=CC1
inactive: Potency [1] | outcome [7] | outcome [4] | outcome [6] | Potency [8] | Potency [9] | outcome [5] | Potency (Aromatase (Homo sapiens))

CCOc1cc([N+](=O)[O-])c(OCC)cc1N1CCOCC1
inactive: Potency [1] | outcome [3] | outcome [4] | outcome [6] | Potency [8] | Potency [9] | outcome [5]
active: Potency (Aromatase (Homo sapiens)) 34.4 µM

O=C(NCCN1CCOCC1)c1ccc(Cl)cc1
inactive: Potency [1] | Potency [2] | outcome [3] | outcome [4] | outcome [5] | Potency (Aromatase (Homo sapiens))

NCCS
inactive: Potency [1] | Potency [2] | outcome [3] | outcome [4] | outcome [5] | Potency (Aromatase (Homo sapiens))

O=C(Nc1ccc(Cl)c(Cl)c1)C1CC1
inactive: Potency [1] | outcome [3] | outcome [7] | outcome [6] | outcome [5] | Potency (Aromatase (Homo sapiens))
active: Potency [9] 21.1 µM

COC(=O)[C@@H]1[C@H]2C[C@H]3c4[nH]c5ccccc5c4CCN3C[C@@H]2CC[C@@H]1O
inactive: Potency [1] | outcome [3] | outcome [7] | outcome [4] | outcome [6] | Potency [8] | Potency [9] | outcome [5] | Potency (Aromatase (Homo sapiens))

CCCCCCOc1ccccc1C(N)=O
active: Potency [9] 33.5 µM
inactive: Potency [1] | outcome [3] | outcome [7] | outcome [4] | outcome [6] | outcome [5] | Potency (Aromatase (Homo sapiens))

CC(=O)c1ccc2c(c1)Cc1ccccc1-2
inactive: Potency [2] | outcome [3] | outcome [7] | outcome [4] | outcome [5] | Potency (Aromatase (Homo sapiens))
active: Potency [8] 24.4 µM

Cc1ccc(C=O)cc1C
inactive: Potency [1] | outcome [7] | outcome [4] | outcome [6] | Potency [8] | Potency [9] | outcome [5] | Potency (Aromatase (Homo sapiens))

Nc1ccc([N+](=O)[O-])c(N)c1
inactive: Potency [2] | outcome [3] | outcome [7] | outcome [6] | Potency [9] | Potency (Aromatase (Homo sapiens))

Cc1cc(Cl)c(C)cc1Cl
inactive: Potency [1] | outcome [4] | outcome [5] | Potency (Aromatase (Homo sapiens))

COc1ccc2c(c1OC)C(=O)O[C@@H]2[C@H]1c2c(cc3c(c2OC)OCO3)CCN1C
inactive: outcome [4]
active: Potency [1] 11.9 µM

CC(N)C(=O)OC(C)(C)Cc1ccc(Cl)cc1 (stereo unspecified)
inactive: outcome [3] | outcome [7] | outcome [4] | outcome [6] | Potency [8] | Potency [9] | outcome [5] | Potency (Aromatase (Homo sapiens))

O=Cc1ccc(Cl)c(Cl)c1
inactive: Potency [2] | outcome [3] | outcome [4] | outcome [5] | Potency (Aromatase (Homo sapiens))

COc1ccc(Br)c(C)c1
inactive: Potency [2] | outcome [3] | outcome [4] | outcome [5] | Potency (Aromatase (Homo sapiens))

CCCOC(=O)C(C)O (stereo unspecified)
inactive: Potency [2] | outcome [3] | outcome [7] | outcome [4] | outcome [6] | Potency [8] | Potency [9] | outcome [5]
